Source: PubChem
Only some compounds are listed: those with a hit (about 12% of all), similar ones and a draw of the others.
Shiga toxin inh: inhibitors of Shiga toxin in Vero cells | Vero cells, Shiga toxin protein synthesis inhibition reporter | inhibition, % at 38.7 µM | hit rate 9.2% among 290,000 | AID 2315; in the data active means inhibition mostly above about 28%, no sharp cut-off; inactive means mostly below about 43%; further: 0% is about no effect
Sm TGR inh: S. mansoni TGR enzyme inhibition; Q962Y6; purified TGR, DTNB reduction, TNB absorbance 405 nm; Potency, µM (titrated, usually from 114 µM), without a hit: at the highest dose activity change, negative = inhibition, actives largely listed as inhibitors; hit rate 3% among 360,000; AID 485364; active means well fitted inhibition curve with a large enough effect; inconclusive means small, poorly fitted or top-dose-only effect; inactive means no such curve, though single readings can be large or run the other way; further: potency means the concentration at half of the fitted maximal effect; on the % scale 0 is the no-effect control and ±100 the full control effect; nearly all actives have a fitted effect of over 60% in size
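Kinetic colorimetric format: TGR-catalysed, NADPH-driven DTNB reduction monitored via TNB absorbance. Enzyme dispensed at 20 nM; compound exposure 15 min at room temperature before reaction start.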
FMDV inh: foot and mouth disease virus antiviral activity; FMDV antiviral cell-based qHTS; hit rate 1.2% among 410,000; Potency, µM (highest dose often 57.9 µM), inactives show at the top dose activity change, negative = inhibition, hits mostly inhibitors; calls by dose curve; tested in HEK293T cells; further: read-out not given here; potency means the concentration at half of the fitted maximal effect; on the % scale 0 is the no-effect control and ±100 the full control effect; nearly all actives have a fitted effect of over 45% in size
Cycloheximide cs: affects cycloheximide protein synthesis inhibition readout, counter-screen; hit rate 12% among 300,000; AID 2314; max response, %; cell reporter, cycloheximide protein synthesis inhibition counterscreen; in the data active means max response mostly above about 13%, no sharp cut-off; inactive means mostly below about 14%; further: read at 38.3 µM for the half of the compounds with a filed dose; 0% is about no effect
Active calls of the source: *; ? = inconclusive; . = no result shown; + = active, no number; [ ] = remark or other dose.

SMILES	Shiga toxin inh	Sm TGR inh	FMDV inh	Cycloheximide cs
Cc1ccc(O)c(N)c1	.	?	33.7%	.
Cc1cccc(N(C)C(=O)C(Cc2ccccc2)NS(=O)(=O)c2cccc3nsnc23)c1 (stereo not given)	.	2.0%	34.2%	.
CN(C)CCN(C(=O)c1cccc(N2C(=O)CCC2=O)c1)c1nc2ccc(Br)cc2s1	35.2	-13.8%	-11.4%	13.0*
Nc1c(C(=O)Nc2ccc3c(c2)OCCO3)nnn1CCc1ccccc1	55.7*	5.1%	46.0%	19.6*
CC(=O)c1cccc(CN2CCCC(CCC(=O)NCc3ccc(C)o3)C2)c1 (stereo not given)	2.7	-33.0%	5.6%	-1.8
O=C(/C=C/c1ccc([N+](=O)[O-])cc1)c1cccnc1	-5.7	15.8µM*	?	-1.7
Cc1ccc(-n2nnc3c(SCC(=O)NCC4CCCO4)ncnc32)cc1 (stereo not given)	-5.7	-1.8%	?	1.6
CCc1ccc(NC(=O)Cn2c(=O)c3cc(Cl)ccc3n3nncc23)cc1	.	-1.2%	0.0%	.
CC(=O)CCC(=O)N1CCCC(CNC(=O)c2ccc(-c3ccccc3)cc2)C1 (stereo not given)	42.3*	4.1%	39.6%	20.8*
O=C(COC(=O)c1ccc(N2CCOCC2)c([N+](=O)[O-])c1)Nc1ccc2c(c1)OCO2	18.8	-8.3%	2.6%	-4.8
O=C(c1ccccc1)c1ccc(OCC(=O)N2CCOCC2)cc1	46.0*	4.7%	12.6%	16.7
CCCCc1ccc(-n2nc3ccc(NC(=O)c4cc5ccccc5o4)cc3n2)cc1	.	4.1%	25.1µM*	.
Cc1ccccc1C(=O)c1c[nH]c(C(=O)NCCc2ccccn2)c1	13.0	7.2%	10.3%	12.4
Nc1ccccc1SCC(=O)Nc1nc(-c2ccccc2)cs1	61.8	.	-12.7%	20.1*
CC(C)N1C[C@@H](Sc2ccccn2)C[C@H]1C(=O)Nc1ccc2c(c1)Nc1ccccc1CC2	.	.	-6.2%	.
Cc1cccc(-c2nc3cc(NC(=O)C4CCCO4)ccc3o2)c1 (stereo not given)	+	-4.3%	-44.1%	67.4*
c1nc(Nc2ccc(N3CCOCC3)cc2)c2ccsc2n1	69.3*	-12.3%	34.0%	50.4*
COc1cc(N)ccc1NC(=O)c1cccs1	6.0	-0.1%	22.5%	13.2*
CCC(C(=O)NC1CCCCC1)n1c(SCc2cccc(F)c2)nc2ccncc21 (stereo not given)	-6.3	5.6%	-2.6%	9.9
Cc1ccc(S(=O)(=O)c2nc(-c3ccco3)oc2SC(C)c2ccccc2)cc1 (stereo not given)	.	?	35.5%	.
COC(=O)C(=Cc1ccc(OCc2ccc([N+](=O)[O-])cc2)c(OC)c1)C(=O)OC	41.8*	-33.4%	?	23.9*
CCOc1cc(C(=O)N/N=C/C(Br)=C/c2ccccc2)cc(OCC)c1OCC	-15.7	-3.3%	-15.2%	1.7
CCOC(=O)N1CCN(c2ccc(C(=O)c3ccccc3)cc2F)CC1	77.2*	19.8%	-22.1%	28.6*
O=C(CN1CCOCC1)N1CCN(S(=O)(=O)c2ccccc2)C1c1ccccc1 (stereo not given)	-9.1	6.5%	3.3%	1.9
O=C(CN1C(=O)c2ccccc2S1(=O)=O)NC1CCCCCC1	-4.7	4.5%	52.5%	-1.7
SMILES	Shiga toxin inh	Sm TGR inh	FMDV inh	Cycloheximide cs
CC(C)c1ccc(/C=C2\SC(=S)N(CCC(=O)NCCCn3ccnc3)C2=O)cc1	104.1*	-6.4%	1.6%	60.6*
CCOc1ccc(CCNC(=O)c2[nH]c3cc(OC)ccc3c2Sc2ccccc2)cc1OCC	.	3.7%	-23.2%	.
O=c1oc2ccccc2nc1/C=C(\O)c1ccc(Br)cc1	38.8*	?	-15.0%	26.9*
Cc1cc(-c2ccccc2)cc(-c2ccccc2)[n+]1C	-11.8	-0.6%	-17.9%	-0.9
Clc1ccc(OCc2nnc3n2N=C(c2ccc4c(c2)OCCO4)CS3)c(Cl)c1	14.6	6.8%	-16.1%	14.9*
CCN(CC)c1ccc(/C=N/N2CCOCC2)cc1	51.8*	-6.5%	0.0%	52.8*
Cn1c(SCC(=O)c2ccccc2)nnc1-c1cccc(N)c1	65.3	-11.3%	26.4%	28.7*
O=c1oc2ccc(Br)cc2cc1S(=O)(=O)c1ccc(F)cc1	-16.7	-7.3%	28.2µM*	-6.7
O=C(Cn1ncc2c3ccccc3n(Cc3ccc(F)cc3)c2c1=O)NCc1ccccn1	.	-0.1%	-3.6%	.
COc1ccc(-c2nc(CCNC(=O)c3ccco3)cs2)cc1OC	15.9	6.0%	-1.1%	8.5
CC(=O)c1cccc(N(CC(=O)N2CCCCC2)S(C)(=O)=O)c1	-10.9	1.0%	14.6%	-2.7
CCOc1ccc(NC(=O)C(CC)n2nc(-c3ccc(C)c(C)c3)ccc2=O)cc1 (stereo not given)	.	-2.9%	0.0%	.
C/C(=N\NC(=S)NC(C)C)c1ccco1	13.9	3.98µM*	5.0%	10.1
CCCC(=O)Nc1nc2c(s1)CC(C(C)(C)C)CC2 (stereo not given)	.	-2.2%	54.7%	.
Cc1cccc(C)c1-n1ncc(C(=O)Nc2ccc3c(c2)OCCO3)c1C1CCN(C(=O)OC(C)(C)C)CC1	.	-0.8%	-17.6%	.
Cc1ccc(CNc2cnccn2)cc1	27.4*	10.4%	29.5%	12.1
CC1CCCCN1C(=S)NCCc1ccccc1 (stereo not given)	90.6*	0.4%	46.7%	37.6*
CCOC(=O)Nc1ccc2nc(N3CCCCCC3)sc2c1	125.6*	-1.3%	69.0%	34.3*
COc1ccccc1-c1noc(-c2ccc(NCC3CCCO3)c([N+](=O)[O-])c2)n1 (stereo not given)	.	-0.3%	4.2%	.
COc1ccc(-c2nnc(SCC(=O)NC(=O)NCc3ccco3)o2)cc1	13.8	-2.8%	6.5%	9.4*
CC(=O)Nc1cccc(OCC(=O)Nc2ccc(F)cc2)c1	-32.2	2.2%	39.6%	15.0*
COc1ccc(-n2cc3ccc([N+](=O)[O-])cc3n2)cc1	115.1*	-0.2%	-34.8%	36.6*
O=C(Nc1cccs1)Nc1ccc(F)cc1F	36.8	0.4%	47.1%	20.0*
O=c1[nH]c(=O)n(-c2ccccc2)c2c1C(C(F)(F)F)(C(F)(F)F)N=C(CCC1CCCCC1)N2	-12.0	0.8%	25.1µM*	-2.2
Nc1c(C(O)(C(F)(F)F)C(F)(F)F)ccc2ccccc12	15.3	39.8µM*	-12.9%	-3.4
SMILES	Shiga toxin inh	Sm TGR inh	FMDV inh	Cycloheximide cs
O=C(Nc1ccc2c(c1)CCC2)c1cc(F)cc(F)c1	.	-6.3%	22.3%	.
CCOC(=O)c1cc(-c2nnc(-c3ccc(Cl)cc3)o2)c(C)nc1C	-2.4	0.9%	-21.4%	-2.4
CCCNC(=O)CCc1nnc2ccc(N3CCN(c4cccc(OC)c4)CC3)nn12	.	0.3%	-5.9%	.
CCCSc1ncc(Cl)c(C(=O)Nc2c(C(=O)c3ccc(C)cc3)oc3ccccc23)n1	.	7.7%	-12.1%	.
COCCNC(=O)c1cc(-c2ccccc2OC)on1	131.4	6.0%	52.4%	17.4*
COc1ccc2c(c1)CC(C(=O)Nc1cc(OC)c(OC)c(OC)c1)CO2 (stereo not given)	.	0.9%	-2.7%	.
O=C(c1ccc(CS(=O)c2ccccc2Cl)o1)N1CCN(c2ccccc2)CC1 (stereo not given)	-18.8	-24.7%	?	-11.4
